Among all 3,400 compounds or so, about 840 (25%) were called active. Roughly 11% stayed inconclusive and do not appear here.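 Rule for the calls: active = fitted half-maximal concentration of signal decrease at or below twice the sample's top tested concentration; inconclusive = flat curve between -70 and -30 percent, or poor fit; inactive = flat within 30 percent, signal rise, or potency above limit.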 These entries were drawn from the full list. Entries with a potency or affinity are not part of this list.

The experiment can be described thus: T. gondii growth inhibition with IFN-gamma, dose response, cell-based, ME49Luc, HeLa, luciferase, 72 h (AID 1259418). The conditions noted are these: T. gondii ME49Luc in IFN-y HeLa, active compounds read low, -100% = high-dose IFN-γ control wells; at 19.5 µM unless noted.
With `Cc1ccc(-c2nc(CN3CCN(C(=O)Nc4ccc(Cl)cc4)CC3)c(C)o2)cc1`, the max activity is 22.8% [at 0.16 µM] (inactive).
Consider `Cc1ccc(NC(=O)N2CCN(Cc3nc(-c4ccccc4C)oc3C)CC2)cc1`, for which the max activity was 9.16% [at 2.6 µM] (inactive).
With `CCc1ccc(NC(=O)N2CCN(Cc3nc(-c4ccc(C)cc4)oc3C)CC2)cc1`, the max activity is -17.1% [at 0.68 µM] (inactive).
For `CCCNC(=O)N1CCN(Cc2nc(-c3ccc(OCC)cc3)oc2C)CC1` the value was 7.68% (inactive); for `Cc1ccc(NC(=O)N2CCN(Cc3nc(-c4ccc(C)cc4)oc3C)CC2)cc1`, 13.6% [at 0.16 µM] (inactive); for `Cc1ccc(-c2nc(CN3CCN(C(=O)NC(C)C)CC3)c(C)o2)cc1`, -10.1% [at 0.35 µM] (inactive).
Turning to `CCOC(=O)c1ccc(NC(=O)N2CCN(Cc3nc(-c4cccc(Cl)c4)oc3C)CC2)cc1`, the max activity is 13.5% [at 1.35 µM] (inactive).
In the case of `Cc1ccc(-c2nc(CN3CCN(C(=O)Nc4cccc(C)c4)CC3)c(C)o2)cc1`, the max activity was -23.6% (inactive).
To `COC(=O)c1cccc(NC(=O)Nc2ccc(-c3nc(-c4ccc(C)cc4C)co3)cc2)c1` belongs 21.2% (inactive); to `Cc1ccc(-c2coc(-c3ccc(NC(=O)c4ccccc4)cc3)n2)c(C)c1`, 20.4% [at 10 µM] (inactive); to `Cc1ccc(-c2coc(-c3ccc(NC(=O)Nc4ccc5c(c4)OCCO5)cc3)n2)c(C)c1`, 48.2% (inactive).
With `Cc1ccc(CNC(=O)C2(C)CCC(=O)N2CCc2c[nH]c3ccccc23)cc1` (stereo not drawn), the max activity is -12.5% [at 0.35 µM] (inactive).
As to `O=C(Nc1ccc(-c2nc(-c3ccccc3)co2)cc1)Nc1ccccc1Br`, the max activity was 65.8% [at 10 µM] (inactive).
To `Cc1ccc2c(c1C)-n1cccc1C1(CCN(C(=O)CC(C)C)CC1)N2` belongs 7.04% [at 0.68 µM] (inactive).
Regarding `O=C(Cc1ccccc1Cl)N1CCC2(CC1)Nc1ccccc1-n1cccc12`, the max activity is 15.3% [at 10 µM] (inactive).
To `COc1ccc(S(=O)(=O)N2CCC[C@@H]2C(=O)NCCc2csc(C)n2)cc1Cl` belongs 8.05% [at 10 µM] (inactive).
For the compound `CCOCCCNC(=O)c1ccc2ccc(N3CCN(CC4CC4)CC3)n2c1`, the max activity was 42.5% (inactive).
For `CCOc1cccc(-c2noc(-c3nnn(Cc4nc(-c5cccc(C)c5)oc4C)c3C)n2)c1` the value was 8.84% (inactive); for `CCOc1ccc(-c2nc(CN3CCN(C(=O)NCCc4ccccc4)CC3)c(C)o2)cc1`, -9.01% [at 0.68 µM] (inactive); for `COc1ccc(NC(=O)N2CCN(Cc3nc(-c4ccc(C)cc4)oc3C)CC2)cc1OC`, 9.7% (inactive).
For `Cc1ccccc1-c1nc(CN2CCN(C(=O)Nc3ccccc3)CC2)c(C)o1` the value was -12.3% [at 2.6 µM] (inactive).
As to `CCOc1ccc(-c2nc(CN3CCN(C(=O)Nc4cccc(OC)c4)CC3)c(C)o2)cc1`, the max activity is 16.9% [at 0.35 µM] (inactive).
`O=C(Cc1ccc(Cl)cc1)Nc1ccc(-c2nc(-c3ccccc3)co2)cc1`: the max activity was 17.2% [at 2.6 µM] (inactive).
For `CCOC(=O)C(=O)Nc1ccc(-c2nc(-c3ccc(C)cc3C)co2)cc1` the value was 44.4% (inactive); for `CC(C)c1ccc(C(=O)N=C(N)N)cc1S(C)(=O)=O`, 11.6% (inactive); for `CCS(=O)(=O)N1CC(=O)N2[C@H](CO)[C@@H](c3ccc(-c4cccc(F)c4)cc3)[C@@H]2C1`, -8.63% (inactive).
Consider `Cc1ccsc1C(=O)N1CCc2nc(-c3cnn(C)c3)nc(NC(C)C)c2C1`, for which the max activity is -26.1% [at 0.16 µM] (inactive).
In the case of `COc1ccc(-c2nc3c(s2)CN(S(=O)(=O)c2cccc(F)c2)CC3)cc1`, the max activity is 9.88% (inactive).
As for `CCOc1ccc(-c2nc3c(s2)CN(S(=O)(=O)c2cccc(C)c2)CC3)cc1`, the max activity was 29% (inactive).
As to `Cc1ccc(-c2coc(-c3ccc(NC(=O)Nc4ccccc4C)cc3)n2)c(C)c1`, the max activity is 21.8% [at 10 µM] (inactive).
`Cc1ccc(OCC(=O)Nc2ccc(-c3nc(-c4ccc(C)cc4)co3)cc2)cc1`: the max activity is 20.2% (inactive).
Regarding `COc1ccccc1-c1nc(Cn2c(=O)c3c(C)cc(C)nc3n(-c3ccccc3)c2=O)c(C)o1`, the max activity is 9.28% [at 2.6 µM] (inactive).
Regarding `Cc1ccc2c(c1C)-n1cccc1C1(CCN(C(=O)COc3ccc(Cl)cc3)CC1)N2`, the max activity was -7.41% [at 1.35 µM] (inactive).
With `O=C(CCC1Nc2c3ccccc3nc(=S)n2C1=O)NCc1cccs1` (stereo not drawn), the max activity was 14.7% [at 5 µM] (inactive).
On to `Cc1nc(OCC(=O)Nc2ccccc2C)c2ccccc2n1`, for which the max activity is 19.6% [at 0.68 µM] (inactive).
As to `CO[C@@H]1CCN(c2ncccn2)C[C@@H]1Cc1cccc(C)c1`, the max activity is 9.87% (inactive).
For `COc1ccc(C[C@H]2CN(C(=O)c3ccnn3C)CC[C@H]2OC)cc1` the value was 30.4% (inactive); for `O=S(=O)(c1cccc(C(F)(F)F)c1)N1CCC(N2CCOCC2)CC1`, 20.6% [at 0.16 µM] (inactive).
For `CN(C)C(=O)CN1CCOCC2(CCN(CC3CCOC3)CC2)C1` (stereo not drawn) the value was 23.8% (inactive); for `Cc1ccc(C)c(-c2coc(-c3ccc(NC(=O)NC4CCCC4)cc3)n2)c1`, 6.74% (inactive).
With `Cc1ccc2c(c1C)-n1cccc1C1(CCN(C(=O)CC3CCCCC3)CC1)N2`, the max activity is -13.7% [at 0.16 µM] (inactive).
For `CCC(CC)C(=O)N1CCC2(CC1)Nc1ccc(C)c(C)c1-n1cccc12` the value was -6.76% [at 0.35 µM] (inactive); for `CCOc1ccc(S(=O)(=O)N2CCC[C@@H]2C(=O)NCCc2csc(C)n2)cc1`, -13.1% (inactive).
